Screening results: PubChem BioAssay, The Scripps Research Institute Molecular Screening Center
LYPLA1 inh = LYPLA1 (human) inhibition in PME1 counter-screen | recombinant LYPLA1, FP-Rh probe fluorescence polarization | inhibition, % at 5.9 µM | O75608 | AID 2174 | 320,000 tested, 0.16% active;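 active = inhibition above the mean of all tested compounds plus 3 SD, set per campaign, cut at about 14% in these data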;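 note: inhibitors block serine hydrolase probe labeling of LYPLA1 so polarization falls; 0% = enzyme with DMSO and 100% = wells lacking LYPLA1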
Target sequence (O75608 whole entry, looked up): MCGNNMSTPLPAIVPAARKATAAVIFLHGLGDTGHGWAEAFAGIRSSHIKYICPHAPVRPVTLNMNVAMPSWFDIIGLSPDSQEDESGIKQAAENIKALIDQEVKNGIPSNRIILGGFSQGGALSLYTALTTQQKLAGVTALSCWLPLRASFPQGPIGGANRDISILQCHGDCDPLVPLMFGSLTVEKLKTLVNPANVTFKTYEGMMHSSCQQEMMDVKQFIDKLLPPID
ZTA DNA inh = ZTA (EBV) inhibition in EBNA-1 counter-screen | P03206 | ZTA-DNA binding, fluorescence polarization | inhibition, % at 11 µM | 320,000 tested, 0.15% active; in the data active = inhibition above about 33%
Target sequence (P03206 whole entry, looked up): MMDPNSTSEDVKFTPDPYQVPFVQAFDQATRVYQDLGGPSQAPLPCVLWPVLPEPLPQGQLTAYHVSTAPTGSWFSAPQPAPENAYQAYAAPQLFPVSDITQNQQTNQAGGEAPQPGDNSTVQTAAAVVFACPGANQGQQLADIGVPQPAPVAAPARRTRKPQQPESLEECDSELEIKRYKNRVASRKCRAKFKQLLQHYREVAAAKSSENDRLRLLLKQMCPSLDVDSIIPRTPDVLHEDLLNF
LYPLA2 inh = blocks human lysophospholipase 2, a PME1 counter-screen; recombinant LYPLA2, FP-Rh probe fluorescence polarization; AID 2177; 320,000 tested, 0.38% active; O95372; inhibition, % at 5.9 µM;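 active = inhibition above the screen-wide mean plus 3 SD, limit set per campaign, cut at about 26% in these data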;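 note: 0% = LYPLA2 with DMSO and 100% = wells lacking LYPLA2 enzyme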
PREPL inh = human PREPL enzyme inhibition | 320,000 tested, 0.68% active | AID 2751 | inhibition, % at 5.96 µM | Q4J6C6 | recombinant PREPL, fluorescence polarization activity-based probe;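 note: 0% = enzyme with DMSO and 100% = wells lacking enzyme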
EBNA-1 inhibitor = blocks EBNA-1 binding to DNA. EBNA-1 DNA binding, fluorescence polarization. inhibition, % at 14.8 µM. 300,000 tested, 0.34% active; in the data active = inhibition above about 28%
PREPL inh cf = human PREPL inhibition, confirmation; inhibition, % at 5.96 µM; 2,000 tested, 67% active; recombinant PREPL, fluorescence polarization activity probe; shares compounds with PREPL inh;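 note: 0% = protein with DMSO and 100% = wells lacking protein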
Active calls of the source: *; x = no result given; ! = not confirmed by another sample. Hits are enriched below; roughly 1.3% of the tested compounds scored in any of these assays. Cut-off read from the data, not from the text of the source, unless noted: active = inhibition above about 43%; inactive = the rest.

SMILES | LYPLA1 inh | ZTA DNA inh | LYPLA2 inh | PREPL inh | EBNA-1 inhibitor | PREPL inh cf
Cc1cccc(Cn2c(N3CCN(CCO)CC3)nc3c2c(=O)[nH]c(=O)n3C)c1 | 4 | 8 | 9 | 7 | -10 | x
COc1cc(/C=N\Nc2nc3ccccc3[nH]2)cc(OC)c1OC | 6 | 4 | -3 | 43* | 5 | 22
CC(C)CN1C(=O)C(=O)N(CC(=O)N(C)CC(=O)Nc2ccc(F)cc2)C1=O | 0 | 9 | -1 | 6 | x | x
COc1cccc(CNC(=O)CCCC(=O)NC(C)CCc2ccccc2)c1 (stereo not drawn) | -3 | -6 | -6 | 9 | -9 | x
C[C@H](O)CC(=O)O | 2 | -12 | 2 | -3 | 3 | x
CN1Cc2sc(NC(=S)NC(=O)c3ccccc3)c(C#N)c2CC1(C)C | -2 | 6 | 11 | 58* | -9 | 19
COc1cc(/C=C/[N+](=O)[O-])ccc1OC(=O)/C=C/c1ccc(F)cc1 | 2 | -10 | 5 | 47* | -12 | 46*
N#C/C(=C(\O)Cc1ccccc1)c1nc2ccccc2[nH]1 | 1 | 5 | -1 | 7 | 2 | x
Cc1ccc(Nc2nc(-c3sc(C)nc3C)cs2)cc1 | 1 | -6 | 6 | 46* | -6 | 32
Cc1ccccc1-n1c(SCC(=O)c2cc(C)n(C)c2C)nnc1-c1cccnc1 | 0 | 11 | 4 | 3 | -3 | x
N#CCCN1CCCc2cc(N=Nc3ccc(C(F)(F)F)cc3)ccc21 | -3 | -12 | 3 | 7 | -7 | x
CC(=O)N1CCN(C(=O)c2ccc(C(=O)c3ccccc3)cc2)CC1 | 4 | -1 | 4 | 1 | 2 | x
CC(C)(C)n1cnc2cc(NCc3ccc(Br)cc3)ccc21 | -10 | -3 | -22 | 54* | -8 | 63*
Cc1ccc(SC2=C(C(=O)O)CCCC2)cc1 | 1 | -2 | 0 | 6 | -10 | x
Cc1ccccc1OCC(O)Cn1c(=N)n(CCN2CCOCC2)c2ccccc21 (stereo not drawn) | 3 | -7 | 2 | 56* | 7 | 45*!
CN(CC(=O)N1CCN(c2ccc(F)cc2)CC1)S(=O)(=O)c1ccc2c(c1)c(=O)n(C)c(=O)n2C | 0 | -24 | 8 | 6 | -5 | x
COc1ccccc1-c1nc(COc2ccc(Cl)cc2Cl)no1 | -1 | -13 | -8 | -13 | -8 | x
COc1ccc(NC(=O)N(CCN2CCCC2)Cc2cc3cc(OC)c(OC)cc3[nH]c2=O)cc1 | -1 | 2 | 1 | 58* | 10 | 18
Cc1ccc(C)c(N2CCN(C(=O)Cc3ccc(-n4c(=O)[nH]c5ccsc5c4=O)cc3)CC2)c1 | -2 | -3 | 4 | 8 | 3 | x
O=C(Cn1sc2ccccc2c1=O)N1CCN(C(=O)c2ccco2)CC1 | 2 | 18 | -3 | 7 | 0 | x
O=C(Nc1cccc(F)c1)c1ccc(S(=O)(=O)N2CCCCC2)cc1 | -6 | 2 | -9 | -2 | 4 | x
CC1=Nc2nc(N3CCCCCC3)c(C#N)c3c4c(nc(c23)N1)N(c1ccc2ccccc2c1)C(=O)C4 | -4 | -3 | 5 | 63* | 4 | 61*
CC(CO)Nc1nc(SCc2ccccc2)nc2sc3c(c12)CCC3 (stereo not drawn) | -7 | 6 | -5 | 44* | 9 | 41
OC(CNC1CCCC1)COCCOc1ccc(Br)cc1 (stereo not drawn) | 3 | 3 | 0 | 46* | 3 | 35
COc1ccc(-c2noc(-c3ccccc3C(=O)NCC3CCCO3)n2)cc1 (stereo not drawn) | 0 | -2 | 3 | 4 | -3 | x
SMILES | LYPLA1 inh | ZTA DNA inh | LYPLA2 inh | PREPL inh | EBNA-1 inhibitor | PREPL inh cf
COc1ccc(CCNc2nc(-c3sc(N)nc3C)cs2)cc1OC | -4 | 8 | -1 | 43* | -10 | 22
COc1ccc(Nc2nc(N)nc(CN3CCc4ccccc4C3)n2)cc1 | 2 | 2 | 0 | 43* | -2 | 33
C/C(=N\Nc1nc2ccccc2s1)c1cccs1 | 1 | -13 | 8 | 45* | 16 | 51*
CCC[C@@H](CN1CCC[C@H]1CN1C(N)=NC[C@@H]1Cc1ccccc1)N1C[C@@H]([C@H](C)CC)N(CCc2ccc(Cl)c(Cl)c2)C1=N | x | x | x | 43* | x | 31
CC(C)(C)OC(=O)C[C@@H]1C/C=C\C[C@@H](CC(=O)N[C@@H](CO)Cc2ccccc2)C(=O)NC[C@@H](c2ccccc2)OC1=O | x | x | x | 0 | x | x
O=C(C[C@@H]1C/C=C\C[C@H](Cc2ccc(F)cc2)C(=O)OC[C@H]2CCCN2C1=O)N[C@H](CO)Cc1ccccc1 | x | x | x | 46* | x | 43
COc1ccc(CC(=O)N2CCN(S(=O)(=O)c3cc(Cl)ccc3Cl)CC2)cc1 | 0 | -4 | 4 | 79* | x | 18
CCn1c(SCC(=O)N2CCc3ccccc3C2)nc2sc(C)c(C)c2c1=O | 3 | -7 | 1 | 44* | 7 | 42
S=c1[nH]nc(C2CCCCC2)o1 | 0 | 3 | 7 | 10 | -3 | x
COc1ccc(N2CCN(C(=O)c3cn(C4CCCC4)c(=O)c4c3c3ccccc3n4C)CC2)cc1 | -1 | 13 | 3 | 62* | -2 | 61*
O=C(Cc1ccc(Cl)cc1)Nc1ccc(N2CCN(C(=O)c3ccco3)CC2)cc1 | 5 | -3 | 0 | 47* | 0 | 53*
[O-][n+]1c2ccccc2c2n1CCCN=C2c1ccc(Cl)cc1 | -1 | -3 | -2 | 34 | 18 | x
COc1ccc(N2CC(C(=O)N[C@@H](CC(C)C)C(=O)NC3CCCCC3)CC2=O)cc1 (stereo partly drawn) | -2 | -19 | 5 | 9 | -3 | x
Cc1ccc(NC(=O)c2ccc3c(c2)N(CC(=O)N2CCCCC2)C(=O)C(C)(C)O3)cc1 | 1 | -3 | 9 | 48* | -9 | 40
O=C(NCc1ccco1)c1ccc(F)c(S(=O)(=O)N2CCCCC2)c1 | -2 | 17 | -10 | 61* | 3 | 7
COc1c(O)ccc(/C=C(\C#N)c2nc3ccccc3[nH]2)c1[N+](=O)[O-] | -1 | -23 | -9 | 56* | -9 | 16
CC(C)C(=O)N1CCN(c2ccccc2NC(=O)c2cccc3ccccc23)CC1 | -1 | -3 | 0 | 5 | -5 | x
O=c1cc(-c2ccc(O)c(O)c2)oc2c1ccc1ccccc12 | -10 | 1 | -10 | 52* | x | 33
O=C(C[C@H]1C/C=C\C[C@@H](Cc2ccc(F)cc2)C(=O)OC[C@@H](Cc2c[nH]c3ccccc23)NC1=O)NCCO | x | x | x | 45* | x | 35
O=C(COc1coc(CN2CCc3ccccc32)cc1=O)N1CCCCC1 | 1 | -22 | 5 | 45* | -18 | 35
